Measured values from PubChem BioAssay (NCI).
Where “and” joins values, the source holds several entries; their conditions need not be identical. Equal entries are not always repeated. The panel holds about 83,000 compounds, 20% with a hit somewhere; the sample as a whole holds those more often.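 The endpoint reported here, percent growth, reads 100 for growth as untreated, 0 for no net growth and -100 for all cells dead.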 A number with no mark means an inactive call. Calls of active or inactive are those of the source.

system: HL-60(TB) leukemia; assay: NCI-60 one-dose screen, 48 h (100 = growth as untreated, 0 = no growth, -100 = all killed); settings: 10 µM unless noted
Method: Growth inhibition of the HL-60(TB) human tumor cell line is measured as a screen for anti-cancer activity. Cells are grown in 96 well plates and exposed to the test compound for 48 hours. Compounds are tested at a single concentration, which is 10^-5 M for most compounds. The reported endpoint is percent growth (GI% or GIPRCNT), where numbers from 0 - 100% represent growth inhibition, and numbers from -100% - 0 represent cell death. For example, a value of 40 represents 60% growth inhibition. A value of 0 means no net growth occurred over the course of the experiment. A value of -40 indicates 40% of cells at the beginning of the experiment died by the end of the experiment. A value of -100 means all cells are dead at the end of the experiment.
NCI-60 Human Tumor Cell Lines Screen was performed using the standard one-dose NCI protocol, which is described in more detail at https://dtp.cancer.gov/discovery_development/nci-60/default.htm.
Compounds with GIPRCNT values below 10 were considered active. Activity score was based on GIPRCNT using the following formula: […]
Score is 0 for GIPRCNT values of 100 or above, 50 for GIPRCNT values of 0, and 100 for GIPRCNT values of -100.

Compound	growth
Cc1nc2cncc(C#Cc3cncc(C(=O)Nc4ccc(CN5CCN(C)CC5)c(C(F)(F)F)c4)c3)c2nc1C	-8.15% (active)
O=P(O)(O)OCC(O)CO (centres undefined)	97.7%
N#Cc1ccc(OC(=O)Nc2cc(Cl)cc(Cl)c2)cc1	-0.568% [100 µM] (active)
CC(C)c1ccc(COCc2cc(CN3CCCC3)c(O)c3ncccc23)cc1	-20.3% (active)
C#Cc1ccc(NC(=O)c2ccc(/C=C/C(=O)c3nccn3C)cc2)cc1	-27.2% (active)
Cc1c(C(N)=O)sc2ncn(CC(=O)NN=C3CCCCC3)c(=O)c12	123%
Cc1c2c(cc3c1[nH]c1ccccc13)C=NCC2	93.3%
C=C1C(=O)O[C@H]2[C@H]1CC/C(COC(=O)NCc1ccc(Cn3c(=O)sn(CCI)c3=O)cc1)=C\CC[C@@]1(C)O[C@@H]21	0.649% (active)
CCOC(=O)C(CCC#N)(CCC#N)C(=O)OCC	103%
C[C@@H](NC(=O)[C@@H](CC(=O)N1CCC(N2CCCCC2)CC1)N1C(=O)[C@@H](N2C(=O)OC[C@@H]2c2ccccc2)[C@H]1/C=C/c1cccc(Cl)c1)c1ccccc1	66.3%
COc1ccc(C2=Nc3c/c(=C\c4c(O)[nH]c5ccc(Cl)cc45)ccc3=N2)cc1	6.79% (active)
Cn1ccnc1C(=O)/C=C/c1ccc(CC(=O)Nc2ccc(C(F)(F)F)cc2)cc1	-2.06% (active)
CC1CN(Cc2ccco2)C(=S)N(c2ccccc2)C1=O (centres undefined)	61.3%
COc1ccc(C2=CC(c3ccc(Oc4ccnc5cc(Cl)ccc45)c(OC)c3)c3c(nc(OC)[nH]c3=O)N2)cc1 (centres undefined)	85.7%
O=C1/C(=C/c2ccc(Cl)cc2)COc2ccc(O)cc21	-11.3% (active)
C(#CCN1CCOCC1)CCCN1CCOCC1	93% and 127%
NCc1c(O)ccc2ccccc12	102%
Cc1ccc(-c2csc(NC(=O)CN3CCN(c4cc5c(cc4F)c(=O)c(C(=O)O)cn5C4CC4)CC3)n2)cc1	-56.3% (active)
NS(=O)(=O)c1ccc(-n2ncc(NC(=O)Nc3ccc(S(=O)(=O)Nc4nccs4)cc3)c2-c2ccccc2)cc1	92.5%
O=C1Nc2ccccc2SC1c1ccccc1Cl (centres undefined)	71%

Compound	growth
COC(=O)[C@H]1[C@H](OC)[C@@H](OC(=O)/C=C/c2ccncc2)CC2CN3CCc4c([nH]c5cc(OC)ccc45)[C@@H]3C[C@@H]21 (some centres undefined)	28.6%
O=C(Nc1ccc(F)cc1)c1ccccc1	97.5%
CC(C)N(Cc1ccc(CN(C(=O)CCl)C(C)C)cc1)C(=O)CCl	-46% (active)
N=c1ccc2nc3c(cc(N)c4ccccc43)oc-2c1	-48.4% (active)
CC1=C(C(=O)OC(C)C)C(c2ccc3c(c2)OCO3)NC(=S)N1 (centres undefined)	105%
O=C(Nc1ccc(Oc2ccc(NC(=O)Nc3ccc([N+](=O)[O-])cc3)cc2)cc1)Nc1ccc([N+](=O)[O-])cc1	-32.6% (active)
C=CCn1cc(-c2nc3ccccc3s2)c2cc(-c3ccc4c5c(cccc35)C(=O)N(N)C4=O)ccc21	103%
C=C(C)[C@@H]1CC[C@]2(C(N)=O)CC[C@]3(C)[C@H](CC[C@@H]4[C@@]5(C)C/C(=C/c6cccnc6)C(=O)C(C)(C)[C@@H]5CC[C@]43C)[C@@H]12	3.16% [100 µM] (active)
CCN1CCN(C(=O)[C@]23CCC(C)(C)C[C@H]2C2=CC[C@@H]4[C@@]5(C)CC/C(=N/O)C(C)(C)[C@@H]5CC[C@@]4(C)[C@]2(C)CC3)CC1	-9.73% (active)
CC1=CC[C@@H]2C(C)(C)C(=O)CC[C@@]2(C)[C@@H]1COc1ccc2ccc(=O)oc2c1	85.9%
CCOC(=O)c1nnn(C(Cc2ccccc2Cl)C(=O)OCC)c1C (centres undefined)	96.5%
CN(C)CCCOc1c(Br)cc(/C=C/C(=O)N(C)CCc2cc(Br)c(OCCCN(C)C)c(Br)c2)cc1Br	81.9%
Cc1cc(-c2ccc(NS(=O)(=O)c3ccccc3)c(C)c2)ccc1NS(=O)(=O)c1ccccc1	74.5% and 97.3%
CCN(C(=O)N1CCN(c2cc3c(cc2F)c(=O)c(C(=O)O)cn3C2CC2)CC1)c1nc(-c2ccc(Cl)cc2)cs1	-27.1% (active)
COc1cc(NC2CCC(=O)N2c2ccc(Cl)cc2Cl)cc(OC)c1OC (centres undefined)	-3.13% (active)
CC1=CSC2=NC(c3ccc(Cl)c(Cl)c3)=CC(c3ccc(Cl)cc3)N12 (centres undefined)	47.7%
O=C(Cc1ccccc1)NC(c1ccc(Cl)cc1)c1c(O)ccc2ccccc12 (centres undefined)	7.2% (active)
Fc1ccc2nc(-c3cc(-c4ccc5c(c4)OCO5)n[nH]3)[nH]c2c1	13.9%
O=[N+]([O-])c1ccc2c(c1)Cc1cc(F)ccc1-2	114%
